# ADAM17 inh: inhibitors of human ADAM17 | P78536 | recombinant ADAM17, EDANS/DABCYL FRET peptide cleavage | inhibition, % at 6.95 µM | actives 0.83% (n = 370,000);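 active = inhibition above the mean of compounds lying between control limits plus 3 SD, set per campaign, cut at about 8.5% in these data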;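 note: 0% = DMSO-only wells as the low control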
# sPLA2-III inh: Blocks human group III sPLA2 activity | Q9NZ20 | QFRET BODIPY PC-A2 liposome hydrolysis, fluorescence | inhibition, % at 12.2 µM | actives 0.56% (n = 370,000) | AID 743126;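 active = inhibition above mean plus 3 SD of compounds lying within the high and low control bounds, cut at about 19% in these data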;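 note: 0% = median of test compound wells and 100% = no enzyme DMSO wells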
# PLC-beta3 inh: inhibitors of human phospholipase C beta3; inhibition, % at 12.2 µM; actives 0.18% (n = 370,000); Purified PLC-beta3, fluorogenic substrate, fluorescence; in the data active = inhibition above about 11%;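 note: 0% = median of compound wells on plate and 100% = full blocker control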
# Target sequence (Q01970 whole entry, looked up): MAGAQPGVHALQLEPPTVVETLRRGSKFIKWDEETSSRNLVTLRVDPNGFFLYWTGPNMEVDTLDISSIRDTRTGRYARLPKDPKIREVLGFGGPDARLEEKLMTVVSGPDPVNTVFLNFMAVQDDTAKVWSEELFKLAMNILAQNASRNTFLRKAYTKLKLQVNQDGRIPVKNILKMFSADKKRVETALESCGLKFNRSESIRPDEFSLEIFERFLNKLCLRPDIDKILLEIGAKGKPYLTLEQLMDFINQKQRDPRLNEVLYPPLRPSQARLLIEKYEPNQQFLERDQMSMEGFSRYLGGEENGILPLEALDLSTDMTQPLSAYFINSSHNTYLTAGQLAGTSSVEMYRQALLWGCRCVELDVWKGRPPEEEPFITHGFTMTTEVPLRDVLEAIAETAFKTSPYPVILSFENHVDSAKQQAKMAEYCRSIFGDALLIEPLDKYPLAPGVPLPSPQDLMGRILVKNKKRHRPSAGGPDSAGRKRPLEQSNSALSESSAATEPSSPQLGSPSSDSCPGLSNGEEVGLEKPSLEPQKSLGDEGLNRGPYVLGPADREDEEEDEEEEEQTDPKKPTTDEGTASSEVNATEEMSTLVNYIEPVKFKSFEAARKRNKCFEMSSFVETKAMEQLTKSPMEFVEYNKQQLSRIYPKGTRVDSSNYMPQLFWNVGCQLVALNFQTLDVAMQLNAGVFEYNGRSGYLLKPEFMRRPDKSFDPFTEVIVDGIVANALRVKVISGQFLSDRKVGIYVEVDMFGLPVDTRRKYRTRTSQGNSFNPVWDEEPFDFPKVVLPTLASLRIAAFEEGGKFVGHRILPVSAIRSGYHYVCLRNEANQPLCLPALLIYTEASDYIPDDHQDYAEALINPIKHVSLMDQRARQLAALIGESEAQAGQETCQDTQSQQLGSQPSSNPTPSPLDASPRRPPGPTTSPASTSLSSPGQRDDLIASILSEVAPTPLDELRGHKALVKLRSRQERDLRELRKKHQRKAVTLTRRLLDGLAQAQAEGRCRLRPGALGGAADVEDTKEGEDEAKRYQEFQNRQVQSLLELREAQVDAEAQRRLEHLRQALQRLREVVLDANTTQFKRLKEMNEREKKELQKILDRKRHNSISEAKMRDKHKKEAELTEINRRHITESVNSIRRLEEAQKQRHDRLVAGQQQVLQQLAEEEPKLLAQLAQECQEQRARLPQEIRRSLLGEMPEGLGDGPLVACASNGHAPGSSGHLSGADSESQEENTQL
# PLC-gamma1 inh: blocks human PLC-gamma1 enzyme activity. purified PLC-gamma1, fluorogenic substrate, fluorescence. AID 720700. P19174. actives 0.84% (n = 370,000). inhibition, % at 12.2 µM; in the data active = inhibition above about 9.5%
# KLK7 zymogen act: activators of human kallikrein-7 zymogen; P49862; purified proKLK7, EDANS-DABCYL substrate fluorescence; 100% is mature enzyme control, 0% vehicle; activation, % at 7 µM; actives 0.9% (n = 370,000); AID 652039;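 active = activation above the mean of all tested compounds plus 3 SD, computed per campaign excluding outliers beyond control limits, cut at about 13% in these data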
# ADAM10 inh: inhibits human ADAM10. inhibition, % at 7 µM. O14672. actives 0.62% (n = 370,000). recombinant ADAM10, EDANS/DABCYL FRET peptide cleavage, 3 h;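 active = inhibition above a per-campaign cutoff equal to the mean of compounds falling between control-based bounds plus 3 SD, cut at about 20% in these data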;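 note: 0% = DMSO wells while the 100% control is not disclosed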
# proKLK7 act conf: confirmation of human kallikrein-7 zymogen activators; shares compounds with KLK7 zymogen act; purified proKLK7, EDANS-DABCYL substrate fluorescence; scaled: vehicle 0, mature enzyme 100; activation, % at 7 µM; actives 68% (n = 3,200); AID 686949;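 active = activation, as change over the incubation, above the mean of all tested compounds plus 3 SD, cut at about 13% in these data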
# EDANS-DABCYL int: fluorescence interference counter-screen for KLK7 activators; shares compounds with KLK7 zymogen act; EDANS-DABCYL substrate fluorescence interference, no enzyme, 4 h; solvent 0%, active enzyme control 100%; activation, % at 7 µM; actives 80% (n = 3,200); AID 686952;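 active = activation above the all-compound mean plus 3 SD, ignoring values outside control-based bounds, cut at about 4.8% in these data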;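 note: value is the 4 h activation minus the activation read at time zero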
# EDANS interf: EDANS fluorescence interference in dose response, no enzyme | shares compounds with KLK7 zymogen act | EDANS-DABCYL peptide fluorescence interference | EC50, µM | actives 20% (n = 250);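 active = compounds that raise the fluorescence signal in this interference counterscreen, with EC50 at or below 10 µM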;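 note: intact quenched peptide substrate alone read at 355 nm excitation and 520 nm emission; signal is fluorescence gain from T0 to T4 after four hours at room temperature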
# * = called active by the depositor; i = inactive; / = no result shown. The list is not random: actives were taken first. Their share in the collection is about 3.4%.
SMILES,ADAM17 inh,sPLA2-III inh,PLC-beta3 inh,PLC-gamma1 inh,KLK7 zymogen act,ADAM10 inh,proKLK7 act conf,EDANS-DABCYL int,others
CCOc1ccc(CCNC(=O)CN2C(=O)c3cccnc3Oc3ccc(C)cc32)cc1OCC,1,1,8,2,0,9,/,/,
COc1ccc(N(CC(=O)Nc2cccc(C(=O)O)c2)S(=O)(=O)c2c(C)noc2C)cc1,4,-26,8,13*,17*,-1,-1,0,
O=S(=O)(Nc1cccc(-c2ccc(N3CCCCCC3)nn2)c1)c1ccc(F)cc1,-2,-26,-17,-4,0,7,/,/,
CCOC(=O)c1cc2c(=O)n3ccccc3nc2n(CC2CCCO2)c1=NC(C)=O (stereo not drawn),i,12,i,i,80*,i,64*,68*,
CCCN1CCN(CCCNC(=O)c2cc3c(s2)-c2c(C)cccc2OC3)CC1,i,-4,i,i,42*,i,63*,71*,
CCOC(=O)N[C@H](C(=O)N1CCC[C@H]1C(=O)NCCc1ccccc1Cl)c1ccccc1,-6,11,-1,3,0,-10,/,/,
CCc1cc(=O)oc2c(CN3CCN(C)CC3)c(O)c(Cl)cc12,i,-2,i,i,69*,i,62*,70*,
Cc1ccc2c(c1)COc1c3ccc(C(=O)N[C@@H](C)CO)cc3nn1-2,-146,-1,-215,-181,14*,-500,7,4,
COCCNC(=O)c1cc2cc3ccc(OC)cc3nc2o1,i,-4,i,i,35*,i,67*,78*,
COC(=O)C1CN(C2CC2)CCS(=O)(=O)N1Cc1cn(Cc2ccc(OC)cc2)nn1 (stereo not drawn),2,5,1,1,0,4,/,/,
Cc1cc(N2CCN(C(=O)OC(C)(C)C)C[C@H]2C)ccc1N1CC[C@@H](O)C1,-1,0,-23,-20,0,-6,/,/,
CC(SCc1ccc(C(=O)O)o1)c1ccc(C(=O)O)o1 (stereo not drawn),-4,7,1,-1,0,-4,/,/,
Cc1ccc(NC(=O)CSc2nnc(Cc3ccccc3)c(=O)[nH]2)c(C)c1,-1,-4,-2,-328,1,-2,/,/,
COc1cccc2sc3cc(NCc4ccc(C)o4)ccc3c(=O)c12,-218,-16,i,i,43*,i,38*,39*,
CC(C)(C)NC(=O)C1c2ccccc2OCC(=O)N1CCCN1CCOCC1 (stereo not drawn),1,10,0,2,1,-17,/,/,
Cc1ccc(NC(=O)N2CC(C)OC(C)C2)cc1[N+](=O)[O-] (stereo not drawn),-1,-5,-1,3,0,0,/,/,
Fc1ccc(-c2nc3cnccn3c2NC2CCCC2)cc1,-212,6,i,i,58*,i,63*,4,EDANS interf=>70
CC(=O)c1ccc(-c2ccc(C(=O)N3CCC(C(N)=O)CC3)o2)cc1,i,13,-405,-386,24*,i,27*,29*,
CCOC(=O)CC(=O)CSc1nc(C)cc(C)c1C#N,-22,-4,-41,-38,41*,-71,61*,74*,
O=C(O)/C(=C/c1ccc(Cl)c([N+](=O)[O-])c1)c1ccc(S(=O)(=O)N2CCCCC2)s1,-4,-8,-134,-101,-2,-26,/,/,
COCc1cc(N2CCNC[C@H]2C)ccc1N1CCN(Cc2ccccc2)[C@H](C)C1,-3,-5,-4,-6,0,-11,/,/,
COC(=O)Cn1c2ccccc2c(=O)n1C(C)CBr (stereo not drawn),-208,7,-141,-89,67*,i,62*,55*,
CC1CCCC(C)N1C(=O)CN1C(=O)NC2(CCOc3ccccc32)C1=O (stereo not drawn),-3,5,-1,0,-1,-5,/,/,
O=C(O)[C@H](Cc1ccccc1)NC(=O)[C@H]1O[C@@H](n2ccc(=O)[nH]c2=O)[C@H](O)[C@@H]1O,-3,3,0,-2,0,-6,/,/,
COC(=O)c1cc2c(c3c4ccccc4n(S(=O)(=O)c4cccc(C)c4)c13)C(=O)N(Cc1ccccc1OC)C2,-3,5,-21,-16,-5,-4,/,/,
SMILES,ADAM17 inh,sPLA2-III inh,PLC-beta3 inh,PLC-gamma1 inh,KLK7 zymogen act,ADAM10 inh,proKLK7 act conf,EDANS-DABCYL int,others
O=C(NNC(=S)Nc1ccc(Cl)cc1Cl)c1cccnc1,-2,6,-9,0,0,2,/,/,
COc1cc(NC(=O)c2ccc3c(c2)S(=O)(=O)N=C2CCCCCN23)cc(OC)c1,1,-2,-4,-1,15*,-1,6,1,
CCC1CCCCN1C(=O)N[C@@H](CCSC)C(=O)OC (stereo partly drawn),-2,3,3,-1,0,4,/,/,
C=CCNS(=O)(=O)c1cccc(C(C)=O)c1,4,2,2,1,1,7,/,/,
CC(=O)c1ccc(-n2c(-c3cc(-c4ccsc4)n[nH]3)n[nH]c2=S)cc1,-1,8,-4,-1,0,7,/,/,
Cc1ccc(C2C=C(c3ccccc3)Nc3nc(N4C(=O)CCC4=O)nn32)cc1 (stereo not drawn),-62,3,i,i,91*,-175,-53,-90,
COCc1[nH]nc2c1C(c1ccc(F)cc1)N(c1ccccc1)C2=O (stereo not drawn),1,-3,-2,4,1,-4,/,/,
COc1ccc(/C=C(/NC(=O)c2ccccc2)C(=O)N/N=C/c2sccc2C)cc1,2,4,-37,-39,24*,1,152*,122*,
CCN1CCN(c2nc3c(C)cccn3c(=O)c2/C=C(\C#N)C(=O)NCCOC)CC1,-159,6,-252,-170,30*,i,20*,21*,
COc1ccccc1N(Cc1ccccc1)S(=O)(=O)c1cccc(C(=O)Nc2ncccc2C)c1,6,-5,-2,8,1,12,/,/,
COc1ccc(/C=C(\C#N)C(=O)NCc2ccccc2)cc1,-1,-1,-6,-3,38*,6,-187,-241,
CCn1c(COc2ccc(C)cc2)nnc1SCC(=O)Nc1ccc(Oc2ccccc2)cc1,-1,-2,1,-1,1,-1,/,/,
CCN1C(=O)c2cccc3c(S(=O)(=O)NCc4cccnc4)ccc1c23,-213,-2,i,i,53*,i,71*,78*,

# Source: PubChem BioAssay
